The compounds below were run on Vero E6 infected with SARS-CoV-2 (assay: morphology score (similarity to uninfected cells); higher = more like uninfected cells). Conditions: 24 h.
`CC(=O)[C@H]1CC[C@H]2[C@@H]3C[C@H](C)C4=CC(=O)CC[C@]4(C)[C@H]3[C@@H](O)C[C@]12C` [medrysone] (10 µM) was tested, and the morphology score was 0.0629. In the case of `CNC1CC(N)C(O)C(OC2OC(CO)C(O)C3OC4(OC(C(N)CO)C(O)C(O)C4O)OC23)C1O` (configuration not stated) [Hygromycin B] (10 µM), the morphology score is reported as 0.0213. `CCc1cc(Cl)c(OC)c(C(=O)NC[C@@H]2CCCN2CC)c1O` [eticlopride] (10 µM) was tested, and the morphology score was 0.426. `CC(C)n1c(=O)n(C(=O)N[C@H]2C[C@H]3CC[C@@H](C2)N3C)c2ccccc21` (10 µM) gave a morphology score of 0.0156. `O=C(C1CC1)N1CC[C@@H](Cc2n[nH]c(=O)n2-c2ccc(-c3ccc4occc4c3)cc2)C1` (10 µM) gave a morphology score of 0.269. Compound `CCn1c(-c2nonc2N)nc2c(C#CC(C)(C)O)ncc(OC[C@H]3CCCNC3)c21` (10 µM) has a morphology score of 0.337. In the case of `NS(=O)(=O)c1cc(C2(O)NC(=O)c3ccccc32)ccc1Cl` (configuration not stated) [chlorthalidone] (10 µM), the morphology score is reported as 0.13. Compound `CCOC(=O)c1c(CSc2ccccc2)n(C)c2cc(Br)c(O)c(CN(C)C)c12` [arbidol] (10 µM) has a morphology score of 0.126. With `CC(=O)[O-].CC(=O)[O-].N.NC1CCCCC1.[Cl-].[Cl-].[Pt+4]` [satraplatin] (0.833333 µM) the morphology score was 0.00101. Compound `NC(=O)N1c2ccccc2CC(=O)c2ccccc21` [oxcarbazepine] (10 µM) has a morphology score of 0.0932. With `CN(C)c1ccc(-c2nc3c(N4CCN(CC(=O)Nc5nccs5)CC4)c(Cl)cnc3[nH]2)cc1` (10 µM) the morphology score was 0.47. `CC(=O)OCC(=O)[C@@]12OC3(CCCC3)O[C@@H]1C[C@H]1[C@@H]3CCC4=CC(=O)C=C[C@]4(C)[C@@]3(F)[C@@H](O)C[C@@]12C` [amcinonide] (10 µM) was tested, and the morphology score was 0.114.

The compounds below were run on Vero E6 infected with SARS-CoV-2 (assay: SARS-CoV-2 infection rate relative to infected DMSO; higher = more infection, active = 60 or less). Conditions: 24 h.
`Cc1oc2ccccc2c1CNC(=O)NCc1cccs1` (10 µM) was tested, and the SARS-CoV-2 infection rate was 100% (inactive). `CO/N=C1\CN(c2nc3c(cc2F)c(=O)c(C(=O)O)cn3C2CC2)CC1CN` (configuration not stated) [gemifloxacin] (10 µM) was tested, and the SARS-CoV-2 infection rate was 91.5% (inactive). `O=c1ccc2ccccc2o1` [coumarin] (10 µM) was tested, and the SARS-CoV-2 infection rate was 89.5% (inactive). With `Cc1ccc(CCCO)c(NCc2ccc3nc(NCCCN4CCOCC4)n(Cc4nc(C)ccc4O)c3c2)c1` (10 µM) the SARS-CoV-2 infection rate was 96.5% (inactive). In the case of `OCCNCCCOc1cccc(Cl)c1Cl` (0.833333 µM), the SARS-CoV-2 infection rate is reported as 112% (inactive). `CCCCNC(=O)[C@@H]1Cc2ccccc2N1C(=O)[C@@H](N)CC` [butabindide] (10 µM) was tested, and the SARS-CoV-2 infection rate was 86.5% (inactive). With `c1cnc(SCc2cccnc2)nc1` [tasuldine] (10 µM) the SARS-CoV-2 infection rate was 99.5% (inactive). `CN(C)C/C=C(/c1ccc(Br)cc1)c1cccnc1` [zimelidine] (10 µM) was tested, and the SARS-CoV-2 infection rate was 97% (inactive). With `O=C(O)c1ccc(O)c2ncccc12` (10 µM) the SARS-CoV-2 infection rate was 102% (inactive). `Nc1ncn([C@H]2C[C@H](O)[C@@H](CO)O2)c(=O)n1` [decitabine] (10 µM) was tested, and the SARS-CoV-2 infection rate was 104% (inactive). In the case of `OCc1cncc(F)c1` [5-fluoro-3-pyridyl-methanol] (10 µM), the SARS-CoV-2 infection rate is reported as 102% (inactive). In the case of `O=C1C=CC(=O)C2=C1C1c3ccccc3C2c2ccccc21` (10 µM), the SARS-CoV-2 infection rate is reported as 102% (inactive). `COc1cc(Nc2ncc(F)c(Nc3ccc4c(n3)NC(=O)C(C)(C)O4)n2)cc(OC)c1OC` (10 µM) was tested, and the SARS-CoV-2 infection rate was 124% (inactive). With `N[C@H](C(=O)O)c1ccc(O)cc1` [oxfenicine] (10 µM) the SARS-CoV-2 infection rate was 103% (inactive). In the case of `Cc1cc(/C=C/c2ccc3cc(N(C)C)ccc3[n+]2C)c(C)n1-c1ccccc1` [pyrvinium-pamoate] (10 µM), the SARS-CoV-2 infection rate is reported as 113% (inactive). For `Clc1ccc(C2=CCC[C@H]3CC[C@@H]2N3)cn1` (10 µM), the SARS-CoV-2 infection rate was 110% (inactive). With `NS(=O)(=O)c1cc2c(cc1Cl)N=C(CSCc1ccccc1)NS2(=O)=O` [benzthiazide] (10 µM) the SARS-CoV-2 infection rate was 116% (inactive). `CCCCCCCCCCCC(=O)O` [lauric-acid] (10 µM) was tested, and the SARS-CoV-2 infection rate was 96.5% (inactive). In the case of `CC(C)[C@@H](CS(=O)(=O)C(C)C)N1C(=O)[C@@](C)(CC(=O)O)C[C@H](c2cccc(Cl)c2)[C@H]1c1ccc(Cl)cc1` (10 µM), the SARS-CoV-2 infection rate is reported as 114% (inactive). With `O=c1cc(N2CCOCC2)oc2c(-c3ccccc3)cccc12` (0.833333 µM) the SARS-CoV-2 infection rate was 98.5% (inactive). For `C[C@@H]1CCN(C(=O)CC#N)C[C@@H]1N(C)c1ncnc2[nH]ccc12` (10 µM), the SARS-CoV-2 infection rate was 106% (inactive). With `C[C@H]1[C@H](NC(=O)/C(=N\OC(C)(C)C(=O)O)c2csc(N)n2)C(=O)N1S(=O)(=O)O` [aztreonam] (10 µM) the SARS-CoV-2 infection rate was 94% (inactive). For `CCC/N=C1\S/C(=C\c2ccc(OC[C@H](O)CO)c(Cl)c2)C(=O)N1c1ccccc1C` [ponesimod] (10 µM), the SARS-CoV-2 infection rate was 108% (inactive). In the case of `C=C1/C(=C\C=C2/CCC[C@]3(C)[C@@H]([C@H](C)CCCC(O)(C(F)(F)F)C(F)(F)F)CC[C@@H]23)C[C@@H](O)C[C@@H]1O` [falecalcitriol] (10 µM), the SARS-CoV-2 infection rate is reported as 95.5% (inactive). With `O=C1CCc2ccc(OCCCCN3CCN(c4cccc(Cl)c4Cl)CC3)cc2N1` [aripiprazole] (10 µM) the SARS-CoV-2 infection rate was 103% (inactive). For `CCCOc1ccc2[nH]cc(C3=CCNCC3)c2n1` (10 µM), the SARS-CoV-2 infection rate was 96% (inactive). In the case of `NCCNC(=O)c1ccc(Cl)cn1` [lazabemide] (10 µM), the SARS-CoV-2 infection rate is reported as 106% (inactive). In the case of `COCCCC/C(=N\OCCN)c1ccc(C(F)(F)F)cc1` [fluvoxamine] (10 µM), the SARS-CoV-2 infection rate is reported as 90% (inactive). For `CC(=O)[C@H]1CC[C@H]2[C@@H]3C[C@H](C)C4=CC(=O)CC[C@]4(C)[C@H]3[C@@H](O)C[C@]12C` [medrysone] (10 µM), the SARS-CoV-2 infection rate was 106% (inactive). `CNC1CC(N)C(O)C(OC2OC(CO)C(O)C3OC4(OC(C(N)CO)C(O)C(O)C4O)OC23)C1O` (configuration not stated) [Hygromycin B] (10 µM) was tested, and the SARS-CoV-2 infection rate was 86.5% (inactive). With `CCc1cc(Cl)c(OC)c(C(=O)NC[C@@H]2CCCN2CC)c1O` [eticlopride] (10 µM) the SARS-CoV-2 infection rate was 63.5% (inactive). For `CC(C)n1c(=O)n(C(=O)N[C@H]2C[C@H]3CC[C@@H](C2)N3C)c2ccccc21` (10 µM), the SARS-CoV-2 infection rate was 106% (inactive). `O=C(C1CC1)N1CC[C@@H](Cc2n[nH]c(=O)n2-c2ccc(-c3ccc4occc4c3)cc2)C1` (10 µM) was tested, and the SARS-CoV-2 infection rate was 90.5% (inactive). With `CCn1c(-c2nonc2N)nc2c(C#CC(C)(C)O)ncc(OC[C@H]3CCCNC3)c21` (10 µM) the SARS-CoV-2 infection rate was 105% (inactive). `NS(=O)(=O)c1cc(C2(O)NC(=O)c3ccccc32)ccc1Cl` (configuration not stated) [chlorthalidone] (10 µM) was tested, and the SARS-CoV-2 infection rate was 78.5% (inactive). For `CCOC(=O)c1c(CSc2ccccc2)n(C)c2cc(Br)c(O)c(CN(C)C)c12` [arbidol] (10 µM), the SARS-CoV-2 infection rate was 87.5% (inactive). In the case of `CC(=O)[O-].CC(=O)[O-].N.NC1CCCCC1.[Cl-].[Cl-].[Pt+4]` [satraplatin] (0.833333 µM), the SARS-CoV-2 infection rate is reported as 104% (inactive). For `NC(=O)N1c2ccccc2CC(=O)c2ccccc21` [oxcarbazepine] (10 µM), the SARS-CoV-2 infection rate was 108% (inactive). With `CN(C)c1ccc(-c2nc3c(N4CCN(CC(=O)Nc5nccs5)CC4)c(Cl)cnc3[nH]2)cc1` (10 µM) the SARS-CoV-2 infection rate was 74.5% (inactive). In the case of `CC(=O)OCC(=O)[C@@]12OC3(CCCC3)O[C@@H]1C[C@H]1[C@@H]3CCC4=CC(=O)C=C[C@]4(C)[C@@]3(F)[C@@H](O)C[C@@]12C` [amcinonide] (10 µM), the SARS-CoV-2 infection rate is reported as 110% (inactive).

From the supplement of paper PMC13380429
